From PubChem BioAssay
Shown are actives, neighbours in structure and some others; about 2.9% of the full set was active somewhere.
IDH1 R132H inh = qHTS for Inhibitors of mutant isocitrate dehydrogenase 1 (IDH1): qHTS | Isocitrate dehydrogenase [NADP] cytoplasmic (Homo sapiens), O75874 | IDH1-R132H enzyme, NADPH consumption, diaphorase/resazurin fluorescence | Potency, µM (top dose mostly 76.6 µM), for inactives: top-dose activity change, negative = inhibition, hits mostly inhibitors | actives 0.093% (n = 390,000); note: potency is the fitted concentration of half-maximal effect; % is set by controls: 0 for no effect and ±100 for the full control effect; nearly all actives have a fitted effect of over 65% in size
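IDH1-R132H (0.5 ug/mL) preincubated 30 min with compound, then NADPH (0.016 mM) and alpha-KG (2 mM) added; 80 min at RT, pH 7.5. Remaining NADPH coupled via diaphorase/resazurin to fluorescence (540/590 nm); concentration-response curves normalized to no-enzyme control.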
B2AR arrestin = qHTS assay of beta-arrestin-biased ligands of beta2-adrenergic receptor; beta-arrestin recruitment to beta2AR, cell-based reporter; Potency, µM (series often up to 46.1 µM), for inactives: at the highest dose activation, usual class: activators; actives 0.02% (n = 330,000); AID 492947, 2010;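 note: potency is the fitted concentration of half-maximal effect; 0% = DMSO controls and full agonism = EC100 isoproterenol or metaproterenol; nearly all actives have a fitted effect of over 65% in size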
a7 integrin act = qHTS for Activators of Integrin-Mediated Alleviation for Muscular Dystrophy; alpha7betagal myoblasts, beta-gal FDG fluorescence, 48 h; Potency, µM (doses to about 38.3 µM), inactives show at the top dose activation, usual class: activators; actives 0.064% (n = 350,000); AID 624291, 2012;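 note: potency is the fitted concentration of half-maximal effect; 100% = response of the positive control SU9516; nearly all actives have a fitted effect of over 60% in size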
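Alpha7betagal+/- myoblasts (passage 13) were plated 16-24 hr, then exposed to compounds (1:260 dilution of DMSO stock) for 48 hours at 37C. After MPER lysis, β-galactosidase reporter activity was read as FDG fluorescence (ex 480/em 540) after 30 minutes.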
DRD3 agonist = qHTS of D3 Dopamine Receptor Agonist: qHTS. D(3) dopamine receptor (Homo sapiens), P35462. actives 0.58% (n = 410,000). D3R DiscoveRx beta-arrestin cells, luminescence, 90 min. max activation, %; in the data active = max activation above about 30%; note: 0% is about no effect
Target sequence (P35462 whole entry, looked up): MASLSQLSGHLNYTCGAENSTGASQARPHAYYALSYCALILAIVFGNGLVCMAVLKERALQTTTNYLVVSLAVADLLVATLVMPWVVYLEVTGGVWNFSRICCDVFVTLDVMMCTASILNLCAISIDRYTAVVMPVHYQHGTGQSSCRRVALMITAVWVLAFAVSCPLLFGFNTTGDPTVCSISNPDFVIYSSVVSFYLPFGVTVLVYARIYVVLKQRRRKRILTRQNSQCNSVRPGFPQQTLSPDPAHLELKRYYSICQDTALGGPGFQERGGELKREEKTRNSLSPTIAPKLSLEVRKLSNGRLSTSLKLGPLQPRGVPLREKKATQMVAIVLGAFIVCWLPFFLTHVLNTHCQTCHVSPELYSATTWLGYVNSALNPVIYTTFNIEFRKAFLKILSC
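Cells at 1500/well, incubated overnight, then treated with pinned compounds (dopamine as control) for 90 min at 37 degrees C. DiscoveRx reagent added for 30 - 60 minutes at room temperature; luminescence read.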
DRD3 antagonist = qHTS of D3 Dopamine Receptor Antagonist: qHTS; D(3) dopamine receptor (Homo sapiens), P35462; D3R cells, DiscoveRx beta-arrestin luminescence, antagonist mode; hits give low values; max response, negative = inhibition, %; actives 2.5% (n = 360,000); in the data active = max response below about -50%; inconclusive = no clear call, values can overlap the other calls; note: % is set by controls: 0 for no effect and ±100 for the full control effect
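Cells plated overnight at 1500 cells/well, then exposed to library compounds with dopamine controls for 90 minutes at 37 degrees C. DiscoveRx reagent added for 30–60 minutes at room temperature; luminescence read, quantitative HTS format.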
* hit, by the source's call; u = inconclusive; x = no result given; [ ] = remark or other dose. Unless noted, calls come from the whole dose curve; as a rule, active = well fitted curve in the direction sought with a large enough effect; inconclusive = small, poorly fitted or top-dose-only effect, or another doubt; inactive = no such curve, though single readings can be large; an effect the other way counts as inactive or inconclusive.

SMILES | IDH1 R132H inh | B2AR arrestin | a7 integrin act | DRD3 agonist | DRD3 antagonist
O=C1Nc2c(Br)cccc2C1=O | 9.3% | -0.5% | -15.9% | -40.5 | -93.9*
O=C(CCC1N=C2c3ccccc3N=C(SCc3ccc(F)cc3)N2C1=O)N1CCN(c2ccccc2)CC1 (configuration not stated) | 13.3% | x | x | -15.8 | x
CCC1CCCCN1C(=O)CCCOc1ccccc1 (configuration not stated) | 3.0% | 0.4% | -45.7% | 1.0 | 1.5
CCc1ccc(-n2c(=O)c3c4c(sc3n(Cc3cc(=O)n5c(C)cccc5n3)c2=O)CCC4)cc1 | 7.7% | x | x | -10.4 | x
Cc1ccccc1C(=O)NC1CC2CCCC(C1)N2Cc1ccccc1 (configuration not stated) | 7.1% | -0.3% | 2.8% | -17.8 | -84.7*
CN1CCN(C(=O)c2cc3c(c(-c4cccc(Br)c4)n2)[C@H](CCO)N(S(=O)C(C)(C)C)C3)CC1 (some centres not stated) | x | x | x | -13.9 | -50.2*
CCCC(=O)N(C1CC(C)C(C#N)(C#N)C1(C#N)C#N)N(C)C (configuration not stated) | 6.8% | -0.7% | -81.0% | -7.6 | -61.9*
CCOC(=O)CN1C(=O)N(c2ccc(C)c(C)c2)S(=O)(=O)c2ccccc21 | 1.5% | x | x | 5.6 | x
Cc1cc(C)cc(-n2c(SCC(N)=O)nc3c([nH]c4ccccc43)c2=O)c1 | 4.5% | x | x | 4.9 | x
COc1ccc(CN2[C@@H](CC(=O)O)c3cc(C(F)(F)F)ccc3S2(=O)=O)cc1 | -0.8% | x | 19.6% | -7.4 | -3.1
Cc1ccc2cc(CN(CCCO)S(=O)(=O)c3cccc4nsnc34)c(=O)[nH]c2c1 | 8.9% | -0.2% | -2.8%[7.66 µM] | -3.7 | 22.1
CS(=O)(=O)N1CCN(C/C=C/c2ccccc2)CC1 | -1.4% | -0.1% | -0.6% | 2.5 | -7.2
O=C(O)c1ccccc1C(=O)N1CCN(Cc2ccc3c(c2)OCO3)CC1 | -13.7% | -0.4% | -38.6% | -2.2 | -1.7
Cc1ccc(Nc2nnc(SCC(=O)Nc3ncc(S(=O)(=O)c4ccc([N+](=O)[O-])cc4)s3)s2)cc1 | 4.6% | -0.7% | -10.9% | -1.6 | -5.5
Cc1ccc(-c2onc(C)c2C)cc1S(=O)(=O)N1CCN(c2ccccc2F)CC1 | 12.0% | x | x | 10.6 | x
O=C(NCC(=O)N1CCN(S(=O)(=O)c2cccs2)CC1)c1ccc(Cl)cc1 | -4.4% | 0.1% | -16.8% | 4.0 | 5.7
O=C(CCN1CCc2ccccc2C1)Nc1ccccc1F | 0.3% | 0.0% | -4.7% | 0.1 | -77.9*
COc1cc2ccccc2cc1C(=O)NC(=S)Nc1nnn(C)n1 | 2.5% | 0.0% | u | 1.2 | 0.7
Cn1cc(C(=O)N/N=C/c2ccc(Br)c([N+](=O)[O-])c2)c2ccccc21 | 6.5% | -0.3% | 5.2% | -20.8 | -67.1*
Cc1ccc(S(=O)(=O)/N=C2\C=C(NS(=O)(=O)c3ccccc3)C(=O)c3ccccc32)c(C)c1 | 6.0% | x | 12.3% | -23.3 | u
Cc1ccc(S(=O)(=O)N2CCC(C(=O)NCC3CCCCC3)CC2)cc1 | -4.9% | -0.1% | -9.2% | -15.3 | -64.6*
CC(C)c1ccccc1NC(=S)NC1CCN(Cc2ccccc2)CC1 | 17.1% | 0.0% | -18.4% | -39.6 | -79.5*
Cc1ccc2nc(N(CCCN(C)C)C(=O)c3ccc(Br)s3)sc2c1 | -2.0% | 0.7% | -41.6% | -10.0 | -52.7*
CC#CC(=O)NC1CCCN(C2Cc3ccccc3C2)C1 (configuration not stated) | -3.2% | 0.1% | 10.2% | 2.4 | 0.9
Cn1c2ccccc2c(=O)c2c(=O)n(-c3ccc(F)cc3)c(-c3cccs3)nc21 | -16.0% | -0.1% | -9.2% | 0.5 | -11.6
SMILES | IDH1 R132H inh | B2AR arrestin | a7 integrin act | DRD3 agonist | DRD3 antagonist
O=C(CCC(=O)Nc1ccc(F)cc1)N/N=C/c1cc([N+](=O)[O-])ccc1O | -0.8% | 0.1% | 0.0% | -17.4 | -70.2*
CCC1CCCCN1CCCNC(=O)c1csc2c1CCCCC2 (configuration not stated) | -6.8% | 0.0% | -41.4% | 2.2 | -5.1
CC(C)=CCCC(C)CN(C)CCc1ccccn1 (configuration not stated) | -3.2% | 0.3% | -13.0% | -59.7 | -64.3*
CS(=O)(=O)N1CCCC(C(=O)c2cccc(Cl)c2)C1 (configuration not stated) | -3.7% | -0.8% | 0.0% | -5.0 | -12.0
CCc1ccc(Nc2n[n+](-c3ccccc3)c(-c3cccc(C)c3)s2)cc1 | 3.3% | -1.7% | -30.8% | -6.2 | -51.8*
C/C=C(\C)CN1CCN(c2ccccc2F)CC1 | 4.4% | -0.1% | -8.7% | -2.9 | -29.9
